Shown are actives, neighbours in structure and some others; about 2.9% of the full set was active somewhere.
Nrf2 inh = Nrf2 pathway inhibition; A549 ARE-Fluc reporter, luciferase luminescence, 18-24 h; Potency, µM (titrated, usually from 46 µM), for inactives: at the top dose activity change, negative = inhibition, usual class: inhibitors; 360,000 compounds, 2.1% hits; also: % is scaled to controls: 0 for no effect and ±100 for the full control effect; nearly all actives have a fitted effect of over 60% in size
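Reporter: ARE-Fluc in A549. Exposure: 18-24 h, 37 °C, 5% CO2, 5% FBS OPTI-MEM. Readouts: fluorescent cytotoxicity (CellTiter-Fluor), then luminescent Nrf2 signal after BugLite.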
A549 tox = counter-screen for Nrf2 inhibitors: cytotoxicity in A549 cells | A549 ARE-Fluc cells, CellTiter-Fluor viability, 18-24 h | Potency, µM (series often up to 46 µM), for the others: at the top dose activity change, negative = cytotoxicity, actives largely listed as inhibitors | 390,000 compounds, 0.16% hits; also: % is scaled to controls: 0 for no effect and ±100 for the full control effect
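A549 ARE_Fluc cells in 5% FBS OPTI-MEM were exposed to compounds in concentration-response for 18-24 h at 37 deg C. Viability was read by CellTiter-Fluor fluorescence (Ex 405/Em 525) after 30 min, before the luciferase read.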
Nrf2 ARE act = Nrf2 pathway activation; AREc32 ARE-luciferase reporter (MCF7-derived line), luminescence, 24 h; Potency, µM (doses to about 46.1 µM), without a hit: at the highest dose activation, actives largely listed as activators; 410,000 compounds, 0.31% hits; also: % of control where 0% means no effect; nearly all actives have a fitted effect of over 65% in size
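AREc32 cells carrying an ARE-driven firefly luciferase reporter were seeded at 1000 cells/well in OPTI-MEM with 5% FBS, then exposed to compound for 24 hr at 37 deg C. Luminescence was read with Steady-Glo after 30 min at RT.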
S2 tox = cell viability loss in ATXN counter-screen; Potency, µM (highest dose often 56.7 µM), usual class: cytotoxic; 400,000 compounds, 0.49% hits; S2 cells (HEK-293 line with an ATXN2-luciferase reporter) viability, CellTiter-Fluor protease fluorescence, 24 h; also: nearly all actives have a fitted effect of over 40% in size
ATXN2 expr inh = inhibitors of ATXN2 expression. HEK-293 ATXN2-luciferase reporter, luminescence, 24 h. Potency, µM (highest dose often 57 µM), for inactives: top-dose activity change, negative = inhibition, most hits filed as inhibitors. 360,000 compounds, 0.72% hits. AID 1745845; also: % is scaled to controls: 0 for no effect and ±100 for the full control effect; nearly all actives have a fitted effect of over 55% in size
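qHTS (up to 57 uM final) was run with 24 h compound exposure of reporter cells at 37 °C. Each well was multiplexed: SteadyGlo luminescence measured ATXN2-luciferase expression after a fluorogenic Gly-Phe-AFC viability readout (25 uM final).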
Starred values were filed as active, the others as inactive; i = inactive; ? = inconclusive; nt = no result shown; ! = repeats disagree; [ ] = dose if it differs, or a comment. Calls follow the shape of the dose curve; as a rule, active = well fitted curve in the direction sought with a large enough effect; inconclusive = small, poorly fitted or top-dose-only effect, or another doubt; inactive = no such curve, though single readings can be large; an effect the other way counts as inactive or inconclusive. Potency is read from the fitted curve at half-maximal effect.

SMILES	Nrf2 inh	A549 tox	Nrf2 ARE act	S2 tox	ATXN2 expr inh
CCCCOc1ccc(S(=O)(=O)n2c(C)nc3ccccc32)cc1	7.3µM*	-18%	0%	i	4%
N#C/C(=N\Nc1cccc([N+](=O)[O-])c1)C(=O)c1ccc(Br)cc1	9.2µM*	-22%	14%	?	9.5µM*
COc1ccc2c(c1)CCc1cnc(-n3ncc(C(=O)N4CCN(CCO)CC4)c3C3CC3)nc1-2	nt	nt	nt	i	nt
CC(C)(C)Nc1ncnc2sc(-c3ccccc3)cc12	12µM*	?	1%	i	-30%
Cc1nn(Cc2ccc(C(=O)NC(C)(C)C)o2)c(C)c1Br	18µM*	-16%	1%	i	-25%
CCOc1c(Br)cc(C2CC(=O)Nc3cc4c(cc32)OCO4)cc1OC (stereo unspecified)	21µM*	1%	0%	nt	nt
COc1ccc(OC)c(CN2CCCC(n3cc(C(=O)N4CCCCC4)nn3)C2)c1 (stereo unspecified)	nt	nt	nt	i	nt
COC(=O)C1=C(C)NC(C)=C(C(=O)OCC(C)C)C1c1ccccc1[N+](=O)[O-] (stereo unspecified)	16µM*	-10%	3%	?	?
O=C(CSc1nnc(-c2c[nH]c3ccccc23)o1)N1c2ccccc2CCc2ccccc21	12µM*	-26%	0%	i	-24%
CC1CCc2c(sc(NC(=O)c3ccccc3)c2C(=O)Nc2ccccc2)C1 (stereo unspecified)	5%	-2%	7%	i	5%
CC1=NN(c2nc3ccccc3[nH]2)C(=O)C1Cc1ccccc1 (stereo unspecified)	23µM*	-27%	7%	?	10µM*
CCn1c(SCc2nc(-c3ccc(OC)c(OC)c3)no2)nnc1-c1cccs1	21µM*	-14%	4%	i	-12%
O=C1CCN(Cc2cccn2-c2ccccn2)CCN1Cc1ccccc1C(F)(F)F	nt	nt	nt	i	nt
CCn1ccc(NS(=O)(=O)c2ccc(N)cc2)nc1=O	nt	nt	nt	i	1%
Cc1cccc(C(=O)Nc2cccc(-c3ccc4nncn4n3)c2)c1	12µM*	0%	3%	i	?
O=C(NCCC1CCCCN1S(=O)(=O)c1ccccc1)C(=O)Nc1ccc(F)cc1 (stereo unspecified)	-1%	-1%	0%	?	-15%
Cc1cc(C)cc(NS(=O)(=O)c2ccc3c(c2)CCCN3C(=O)C2CCC2)c1	nt	-4%	0%	25µM*	?
Cc1cc(Cl)ccc1OCC(=O)Nc1ccncc1	23µM*	-1%	-1%	i	-34%
CCc1ccc(/C=C2\SC(=S)N(CCCC(=O)Nc3ccccn3)C2=O)cc1	23µM*	-13%	-3%	?	4.5µM*
Cc1[nH]n2c(=O)cc(-c3ccc([N+](=O)[O-])cc3)nc2c1-c1ccccc1	?	-28%	-1%	?	20µM*
O=C1c2ccccc2CC1Sc1nnc(-c2ccccn2)o1 (stereo unspecified)	?	7%	13µM*	i	34%
COCc1c(C(=O)N2CCN(c3ccccc3O)CC2)cnn1-c1nccc(-c2cccs2)n1	nt	nt	nt	i	nt
CC(C)N=c1scc(-c2cccs2)n1/N=C/c1ccc(O)c(O)c1O	15%	-5%	?	?	?
O=C(CN1CC(=O)Oc2ccccc21)OCC(=O)c1ccc(Br)cc1	-23%	?	13µM*	?	-35%
O=C1C(=O)N(c2ccccn2)C(c2ccc(F)cc2)/C1=C(/O)c1ccc(Br)cc1 (stereo unspecified)	8.2µM*	-6%	-1%	?	nt
SMILES	Nrf2 inh	A549 tox	Nrf2 ARE act	S2 tox	ATXN2 expr inh
Cc1cc(C)c(O)c(-c2n[nH]c3c2C(c2cccc(O)c2)N(Cc2ccco2)C3=O)c1 (stereo unspecified)	-3%	1%	-1%	28µM*	-25%
COc1ccc(CCN(C)c2ccc(S(=O)(=O)N3CCCC3)cc2[N+](=O)[O-])cc1OC	?	-20%	4%	i	-24%
O=C(O)c1cc(-c2ccccc2)nn1Cc1ccccc1	?	1%	0%	i	13%
Cc1[nH]n(-c2ccccc2)c(=O)c1/C=N/NC(=O)c1cccc([N+](=O)[O-])c1	-17%	-8%	0%	?	14µM*
CCOC(=O)c1[nH]c(C)c(C(=O)OCc2ccccc2F)c1C	-16%	?	0%	i	-22%
O=C1CCCCCN1C(=O)c1ccccc1	-3%	-2%	-1%	i	-8%
Cc1cccc(C)c1-n1nnnc1C1c2ccccc2C(=O)N1CCc1ccccc1F (stereo unspecified)	nt	nt	13µM*	i	41%
Cc1cccc(Oc2cc([N+](=O)[O-])cc3c2C(=O)Nc2ccccc2O3)c1	16µM*	-13%	7%	i	12%
O=c1c2ccccc2oc2ccc(Oc3ccccc3)cc12	?	16%	27%	i	113%
Clc1ccsc1-c1ccnc(-n2cccc2)n1	?	8%	10µM*	i	24%
CC(C)C(O)c1ccc2c(c1)CN(C(=O)c1ccccc1-n1cccn1)CCO2 (stereo unspecified)	nt	nt	nt	i	nt
Cc1ccc(C2=C(c3ccc([N+](=O)[O-])cc3)C(=O)OC2)cc1C	23µM*	-17%	3%	i	-15%
Cc1nn(Cc2ccc(Cl)cc2Cl)c(C)c1NC(=O)c1nn(C)cc1Cl	nt	1%	0%	i	-24%
COC(=O)c1sc2cccc(F)c2c1S(=O)(=O)Nc1ccc(N(C)C)cc1	-19%	7%	?	i	2%
Cc1noc(C)c1COC(=O)c1ccccc1NC(=O)Cc1ccccc1	15µM*	nt	2%	i	17%
O=C(/C=C/Nc1cccc(O)c1)c1ccccc1	-18%	-17%	14µM*	i	19%
CC(=O)NNC(=S)NC(=O)C(c1ccccc1)c1ccccc1	16µM*	?	0%	?	?
CCOC(=O)C1CCCN(C(=O)c2cnn(-c3nccc(-c4cc(C)sc4C)n3)c2C)C1 (stereo unspecified)	nt	nt	nt	i	nt
COc1ccc(S(=O)(=O)n2nc(C)c(S(=O)(=O)N3CCCCCC3)c2C)cc1OC	nt	4%	0%	i	13%
O=C(CN1c2ccc(Br)cc2-c2ccccc2S1(=O)=O)N1CCCCC1	?	3%	0%	?	51%

High-throughput results from PubChem BioAssay.
